Inconclusive results are not listed. Where a call stands in place of a potency, no number is given. The source made the active and inactive calls. Calls follow the shape of the dose curve; as a rule, active = well fitted activation curve with a large enough effect in the repeat runs; inconclusive = weak or mixed curves, or effect the other way; inactive = no such curve, though single readings can be large or run the other way.
assay: qHTS assay to identify small molecule agonists of the estrogen related receptor signaling pathway with the pleiotropic PPARgamma coactivator (PGC) from Tox21 10K library (AID 1224842); conditions: PGC/ERR reporter cell line, luciferase ONE-Glo, 18 h; series mostly up to 92.4 µM; also: nearly all actives have a fitted effect of over 15% in size
Excerpt: National Center for Advancing Translational Sciences [NCATS] NIH Chemical Genomics Center [NCGC] U.S. Environmental Protection Agency [EPA] National Institutes of Environmental Health Sciences [NIEHS] National Toxicology Program [NTP] Assay overview: Estrogen related receptors (ERRs), the first orphan nuclear receptors discovered, play an important role in the control of cellular energy metabolism. ERRs are required for high-energy production in response to the environmental challenges. The pleiotropic PPARgamma coactivator (PGC) is a major partner of ERR and a key regulator in energy homeostasis. Together they have been implicated in the etiology of metabolic disorders such as Type 2 diabetes and metabolic syndrome. ERR-alpha was also identified as an adverse marker for breast cancer progression; ERR-alpha-positive tumors have a poor prognosis. To screen and to identify environmental compounds that perturb the PGC/ERR signaling pathways could provide valuable information for potential therapeutic or preventive measures in the treatment of metabolic disease. For identifying PGC/ERR agonists, PGC/ERR cell line (provided by NTP) has been used to screen Tox21 10K library.
Assay Protocol Summary: The PGC/ERR cells were dispensed at 2,000 cells/5 ul/well in 1536-well white plates using a Multidrop dispenser. After the assay plates were incubated at a 37 C/5% CO2 incubator for 6 hours, 23 nL of compounds dissolved in DMSO, positive and negative controls or DMSO only was transferred to the assay plate by a pin tool. The plates were incubated at 37 C for 18 hours. 4 ul/well of One-Glo reagent was added into the assay plates using a Flying Reagent Dispenser. After 30-minute incubation at room temperature, the luminescence intensity in the plates was measured using a ViewLux plate reader.
Potency is read from the fitted curve at half-maximal effect.

Structure (SMILES)	Potency
CC/C(=C\C(=N/O)C(N)=O)C(C)[N+](=O)[O-] (stereo not given)	inactive
CC(C)NCC(O)c1cc(O)cc(O)c1 (stereo not given)	inactive
N[C@H]1C(O)O[C@H](CO)[C@H](O)[C@@H]1O (stereo not given in full)	inactive
NC(N)=N/N=C/c1c(Cl)cccc1Cl	inactive
CCCCCCc1ccc(N)cc1	inactive
Cl/C(=C\n1cncn1)c1ccc(Cl)cc1Cl	inactive
C=C(C)C(=O)OCCOc1ccccc1	inactive
Cn1c(NCCN(CCO)CCCc2ccc([N+](=O)[O-])cc2)cc(=O)n(C)c1=O	inactive
CCc1nn(C2CCCCC2)c2cc(C3(C#N)CCC(C(=O)O)CC3)ccc12 (stereo not given)	inactive
Cc1ccc(C(=O)C(C)CN2CCCCC2)cc1 (stereo not given)	inactive
Cc1ccccn1	inactive
CN1CCC(=C2c3ccccc3C=Cc3ccccc32)CC1	inactive
CCCCCCCC/C=C\CCCCCCCC(N)=O	inactive
CCC(=O)OC(C)(C)C1CC=C(C)CC1 (stereo not given)	inactive
CCN(CC)CCc1nc(-c2ccccc2)no1	inactive
CCCCCC(CO)CCC (stereo not given)	inactive
NCc1ccccc1	inactive
CCN(CC)CCOC(=O)C1(c2ccccc2)CCCC1	inactive
NC(N)=NN=C(/C=C/c1ccc([N+](=O)[O-])o1)/C=C/c1ccc([N+](=O)[O-])o1	inactive
CCOc1ccc2[nH]cc(C(=O)NCc3ccccc3)c(=O)c2n1	inactive

Structure (SMILES)	Potency
O=C(O)[C@@H]1[C@H]2C[C@H]3c4[nH]c5ccccc5c4CCN3C[C@@H]2CC[C@@H]1O	inactive
Oc1ccc(C(O)CNCCCCCCNCC(O)c2ccc(O)c(O)c2)cc1O (stereo not given)	7.5 µM (active)
Nc1ccc(C(=O)Nc2ccccc2N)cc1	11.9 µM (active)
CCCC[C@H]1CN(CC2CCOCC2)C(=O)OC12CCN(C1(C)CCN(C(=O)c3c(C)ncnc3C)CC1)CC2	inactive
C=CC[N+]1([C@H]2C[C@H]3[C@@H]4CC[C@H]5C[C@H](OC(C)=O)[C@@H](N6CCCCC6)C[C@]5(C)[C@H]4CC[C@]3(C)[C@H]2OC(=O)CC)CCCCC1	inactive
O=C(O)Cc1sc(-c2ccccc2)nc1-c1ccc(Cl)cc1	inactive
Oc1ccc(O)c2c(O)cccc12	inactive
CCCCCCCCC(CO)CCCCCC (stereo not given)	inactive
Nc1nc(N)c(-c2ccccc2)s1	inactive
CC[C@]12CCCN3CCc4c(n(c5ccccc45)C(=O)C1)[C@@H]32	inactive
C=CCCCCCC	inactive
COc1ccc2[nH]c(S(=O)Cc3ncc(C)c(OC)c3C)nc2n1 (stereo not given)	inactive
CCN(CC)CCOc1ccc2c(c1)C(=O)c1cc(OCCN(CC)CC)ccc1-2	inactive
CC(=O)N(CC(=O)N(C)C)c1ccccc1	inactive
COC(=O)C(C)=O	inactive
O=C(O)Cn1c(C(=O)Nc2nc(-c3ccccc3Cl)cs2)cc2ccccc21	inactive
CC(C)(C)c1ccc(OCC2CO2)cc1 (stereo not given)	inactive
NC(=S)N/N=C/c1cccnc1	inactive
CC(CN)CCCN (stereo not given)	inactive
O=C1[C@H](CC[C@H](O)c2ccc(F)cc2)[C@@H](c2ccc(O)cc2)N1c1ccc(F)cc1	inactive
